# Measured values: the supplement of paper PMC11001985
# Compound: C#CCNC(=O)CCSSCCC(=O)NCCc1ccc(C=O)c(C=O)c1
# Test: lysine labeling ratio R10:1 (500 µM / 50 µM probe), SILAC-ABPP in living cells; higher = lower intrinsic lysine reactivity toward the probe, active = 2 or less
# Details: HeLa; probe concentrations 500 vs 50 µM
# Outline: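 With forward and reverse label swaps, light and heavy SILAC HeLa cells, alive and in PBS at room temperature, were exposed to either 500 µM or 50 µM of an alkyne-tagged lysine probe bearing a disulfide link. After mixing, lysates were clicked to biotin-azide, cut with trypsin, pulled down on neutravidin, freed with DTT, alkylated and analysed on a TIMS-TOF Pro by LC-MS/MS. The per-lysine value R is the median over forward and reverse replicates of the filtered median high-probe/low-probe MS1 peptide ratio. It is capped at 20.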
# Sequence of UniProt P05783 (P05783 whole entry): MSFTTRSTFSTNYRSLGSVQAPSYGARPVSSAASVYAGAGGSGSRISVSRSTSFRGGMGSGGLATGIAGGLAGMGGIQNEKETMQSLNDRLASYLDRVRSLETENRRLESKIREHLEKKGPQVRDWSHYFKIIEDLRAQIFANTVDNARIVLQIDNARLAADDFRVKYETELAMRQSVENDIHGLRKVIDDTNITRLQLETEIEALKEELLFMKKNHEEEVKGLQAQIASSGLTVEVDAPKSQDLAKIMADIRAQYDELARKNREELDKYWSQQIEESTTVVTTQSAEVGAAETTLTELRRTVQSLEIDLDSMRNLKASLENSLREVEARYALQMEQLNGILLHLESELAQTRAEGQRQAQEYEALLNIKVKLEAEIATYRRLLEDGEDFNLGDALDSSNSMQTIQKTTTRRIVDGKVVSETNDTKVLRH
# Sequence of UniProt P00533 (P00533 whole entry): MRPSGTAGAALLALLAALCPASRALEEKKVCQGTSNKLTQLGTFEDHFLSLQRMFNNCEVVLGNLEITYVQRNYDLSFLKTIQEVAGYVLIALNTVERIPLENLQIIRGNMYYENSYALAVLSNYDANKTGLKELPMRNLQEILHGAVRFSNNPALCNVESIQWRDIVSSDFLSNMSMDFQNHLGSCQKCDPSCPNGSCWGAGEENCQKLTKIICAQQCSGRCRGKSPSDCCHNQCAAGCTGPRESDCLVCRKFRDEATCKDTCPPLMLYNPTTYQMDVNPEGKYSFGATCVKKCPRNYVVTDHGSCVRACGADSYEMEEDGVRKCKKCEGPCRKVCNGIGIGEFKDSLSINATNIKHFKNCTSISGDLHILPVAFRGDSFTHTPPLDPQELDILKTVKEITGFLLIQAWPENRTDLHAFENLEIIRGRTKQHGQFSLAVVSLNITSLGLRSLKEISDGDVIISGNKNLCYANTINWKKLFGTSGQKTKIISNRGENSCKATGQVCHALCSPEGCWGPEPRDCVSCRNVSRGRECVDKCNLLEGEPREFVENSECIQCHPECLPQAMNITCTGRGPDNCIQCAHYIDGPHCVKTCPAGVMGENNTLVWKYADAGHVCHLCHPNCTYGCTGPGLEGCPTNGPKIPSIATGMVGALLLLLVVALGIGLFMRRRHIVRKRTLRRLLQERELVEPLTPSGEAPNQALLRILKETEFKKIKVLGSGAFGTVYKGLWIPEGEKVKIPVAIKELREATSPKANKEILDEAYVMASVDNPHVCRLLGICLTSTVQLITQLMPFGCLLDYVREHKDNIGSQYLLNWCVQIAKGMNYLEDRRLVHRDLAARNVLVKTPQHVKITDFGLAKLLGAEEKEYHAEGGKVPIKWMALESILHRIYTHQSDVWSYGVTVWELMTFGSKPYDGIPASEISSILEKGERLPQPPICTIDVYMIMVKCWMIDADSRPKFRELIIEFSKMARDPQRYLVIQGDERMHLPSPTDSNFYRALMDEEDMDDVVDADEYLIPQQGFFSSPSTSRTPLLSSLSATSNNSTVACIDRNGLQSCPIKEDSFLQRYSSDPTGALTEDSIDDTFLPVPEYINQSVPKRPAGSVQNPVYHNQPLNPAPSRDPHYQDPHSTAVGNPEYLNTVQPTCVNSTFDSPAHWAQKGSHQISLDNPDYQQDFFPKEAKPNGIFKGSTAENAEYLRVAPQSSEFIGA
# Sequence of UniProt Q13813 (Q13813 whole entry): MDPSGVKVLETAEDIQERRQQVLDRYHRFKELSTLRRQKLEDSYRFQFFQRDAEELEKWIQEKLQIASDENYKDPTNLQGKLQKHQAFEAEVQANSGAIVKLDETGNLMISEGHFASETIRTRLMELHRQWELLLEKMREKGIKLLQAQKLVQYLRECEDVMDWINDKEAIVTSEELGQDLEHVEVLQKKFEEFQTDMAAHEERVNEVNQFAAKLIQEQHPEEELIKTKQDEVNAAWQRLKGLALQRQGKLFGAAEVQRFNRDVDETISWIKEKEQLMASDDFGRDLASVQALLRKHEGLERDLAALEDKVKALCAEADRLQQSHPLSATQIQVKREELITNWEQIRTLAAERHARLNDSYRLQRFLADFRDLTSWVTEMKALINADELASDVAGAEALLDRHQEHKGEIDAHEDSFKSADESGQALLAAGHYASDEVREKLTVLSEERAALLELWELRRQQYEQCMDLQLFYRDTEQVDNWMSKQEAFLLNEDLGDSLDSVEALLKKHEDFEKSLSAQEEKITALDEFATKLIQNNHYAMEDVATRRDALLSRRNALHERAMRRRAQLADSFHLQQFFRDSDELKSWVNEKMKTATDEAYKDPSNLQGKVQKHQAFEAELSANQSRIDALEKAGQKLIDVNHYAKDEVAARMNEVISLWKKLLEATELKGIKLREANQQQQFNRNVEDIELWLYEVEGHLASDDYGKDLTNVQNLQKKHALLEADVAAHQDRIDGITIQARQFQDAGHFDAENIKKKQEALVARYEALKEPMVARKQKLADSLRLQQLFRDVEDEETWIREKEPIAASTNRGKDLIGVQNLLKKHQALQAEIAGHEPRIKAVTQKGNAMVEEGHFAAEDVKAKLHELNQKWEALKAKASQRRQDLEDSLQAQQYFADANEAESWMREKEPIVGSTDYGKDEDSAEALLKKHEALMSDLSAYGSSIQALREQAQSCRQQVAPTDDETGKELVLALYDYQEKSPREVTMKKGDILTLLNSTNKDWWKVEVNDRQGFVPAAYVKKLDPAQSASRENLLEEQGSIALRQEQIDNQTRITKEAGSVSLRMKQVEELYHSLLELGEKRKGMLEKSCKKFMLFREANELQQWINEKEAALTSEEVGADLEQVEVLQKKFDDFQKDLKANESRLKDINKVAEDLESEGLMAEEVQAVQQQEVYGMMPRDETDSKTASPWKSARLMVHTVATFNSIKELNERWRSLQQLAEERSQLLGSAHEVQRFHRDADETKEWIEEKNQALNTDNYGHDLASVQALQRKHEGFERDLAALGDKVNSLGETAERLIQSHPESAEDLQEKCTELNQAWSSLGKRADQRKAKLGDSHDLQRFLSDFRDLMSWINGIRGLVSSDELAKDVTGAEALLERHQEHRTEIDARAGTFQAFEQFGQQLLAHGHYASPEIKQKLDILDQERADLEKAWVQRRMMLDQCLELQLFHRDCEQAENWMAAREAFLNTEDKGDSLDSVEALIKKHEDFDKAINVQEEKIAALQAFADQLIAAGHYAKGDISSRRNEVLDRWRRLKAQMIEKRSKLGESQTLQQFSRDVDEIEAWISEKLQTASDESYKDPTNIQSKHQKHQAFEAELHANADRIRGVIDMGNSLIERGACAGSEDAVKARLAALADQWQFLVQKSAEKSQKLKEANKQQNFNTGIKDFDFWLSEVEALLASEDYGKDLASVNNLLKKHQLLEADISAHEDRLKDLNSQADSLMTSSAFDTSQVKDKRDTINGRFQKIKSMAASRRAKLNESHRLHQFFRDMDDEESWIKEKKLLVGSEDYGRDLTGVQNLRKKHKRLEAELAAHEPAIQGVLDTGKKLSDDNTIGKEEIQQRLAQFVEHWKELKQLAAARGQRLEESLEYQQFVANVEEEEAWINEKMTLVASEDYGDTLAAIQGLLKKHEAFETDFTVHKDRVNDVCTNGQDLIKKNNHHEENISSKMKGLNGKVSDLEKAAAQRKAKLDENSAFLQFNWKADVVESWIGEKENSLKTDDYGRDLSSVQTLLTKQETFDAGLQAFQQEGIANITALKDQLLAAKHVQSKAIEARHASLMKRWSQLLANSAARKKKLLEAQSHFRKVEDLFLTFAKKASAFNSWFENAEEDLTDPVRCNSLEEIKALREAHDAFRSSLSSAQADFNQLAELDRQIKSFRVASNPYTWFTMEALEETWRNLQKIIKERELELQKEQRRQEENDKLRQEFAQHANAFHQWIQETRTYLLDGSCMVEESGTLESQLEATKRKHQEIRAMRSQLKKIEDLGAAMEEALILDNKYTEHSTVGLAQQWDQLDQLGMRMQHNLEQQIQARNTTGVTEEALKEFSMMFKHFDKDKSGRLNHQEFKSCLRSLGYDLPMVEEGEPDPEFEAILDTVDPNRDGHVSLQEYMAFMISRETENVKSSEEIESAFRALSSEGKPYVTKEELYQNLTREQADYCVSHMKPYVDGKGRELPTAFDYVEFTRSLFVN
# Sequence of UniProt O94991 (O94991 whole entry): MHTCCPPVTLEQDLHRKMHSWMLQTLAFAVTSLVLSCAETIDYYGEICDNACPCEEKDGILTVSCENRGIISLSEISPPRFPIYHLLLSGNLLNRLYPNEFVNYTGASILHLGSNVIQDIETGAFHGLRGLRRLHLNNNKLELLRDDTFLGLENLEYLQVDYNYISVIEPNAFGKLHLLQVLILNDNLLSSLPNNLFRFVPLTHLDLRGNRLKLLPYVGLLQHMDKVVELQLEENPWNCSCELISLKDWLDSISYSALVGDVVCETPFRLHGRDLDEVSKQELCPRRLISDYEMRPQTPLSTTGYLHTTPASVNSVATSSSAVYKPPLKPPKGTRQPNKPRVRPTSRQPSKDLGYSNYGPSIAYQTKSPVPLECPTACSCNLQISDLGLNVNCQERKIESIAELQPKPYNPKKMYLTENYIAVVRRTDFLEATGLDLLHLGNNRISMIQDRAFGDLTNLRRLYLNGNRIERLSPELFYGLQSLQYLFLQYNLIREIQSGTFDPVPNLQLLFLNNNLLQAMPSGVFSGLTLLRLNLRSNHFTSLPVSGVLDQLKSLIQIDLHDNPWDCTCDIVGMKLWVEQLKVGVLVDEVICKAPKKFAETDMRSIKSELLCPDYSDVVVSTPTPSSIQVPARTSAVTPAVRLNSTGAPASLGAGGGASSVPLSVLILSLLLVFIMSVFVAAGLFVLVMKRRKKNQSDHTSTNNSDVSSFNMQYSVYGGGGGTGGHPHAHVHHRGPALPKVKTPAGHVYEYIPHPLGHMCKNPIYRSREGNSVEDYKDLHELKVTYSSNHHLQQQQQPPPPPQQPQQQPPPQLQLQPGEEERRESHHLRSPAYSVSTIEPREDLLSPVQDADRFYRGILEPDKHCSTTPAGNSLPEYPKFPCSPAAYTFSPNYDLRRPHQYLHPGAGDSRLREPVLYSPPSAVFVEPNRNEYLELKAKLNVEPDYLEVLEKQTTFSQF
row,Target,lysine labeling ratio R10:1
1,UniProt P62244 (lysine site: K60),2.48 (inactive)
2,LRPAP1 (lysine site: K340) (UniProt P30533),1.47 (active)
3,DDX5 (lysine site: K236) (UniProt P17844),2.34 (inactive)
4,FZD5 (lysine site: K113) (UniProt Q13467),1.57 (active)
5,SLC44A1 (lysine site: K75) (UniProt Q8WWI5),2.45 (inactive)
6,FOLR1 (lysine site: K76) (UniProt P15328),3.42 (inactive)
7,PSMA1 (lysine site: K115) (UniProt P25786),4.28 (inactive)
8,MARS (lysine site: K729) (UniProt P56192),1.58 (active)
9,UniProt O94991 (lysine site: K280),1.34 (active)
10,SPTAN1 (lysine site: K2205) (UniProt Q13813),6.67 (inactive)
11,VIM (lysine site: K313) (UniProt P08670),10.6 (inactive)
12,PPA1 (lysine site: K176) (UniProt Q15181),1.88 (active)
13,LPL (lysine site: K265) (UniProt P06858),1.86 (active)
14,LAMC1 (lysine site: K1567) (UniProt P11047),1.42 (active)
15,PDCD5 (lysine site: K33) (UniProt O14737),4.82 (inactive)
16,FH (lysine site: K80) (UniProt P07954),1.86 (active)
17,KRT18 (lysine site: K317) (UniProt P05783),7.92 (inactive)
18,UniProt P21589 (lysine site: K67),2.8 (inactive)
19,NCL (lysine site: K467) (UniProt P19338),0.565 (active)
20,CHST14 (lysine site: K226) (UniProt Q8NCH0),1.36 (active)

row,Target,lysine labeling ratio R10:1
1,EGFR (lysine site: K487) (UniProt P00533),1.61 (active)
2,IARS (lysine site: K641) (UniProt P41252),1.71 (active)
3,CAPZB (lysine site: K95) (UniProt P47756),3.24 (inactive)
4,SEMA4D (lysine site: K219) (UniProt Q92854),2.27 (inactive)
5,PLXNB2 (lysine site: K322) (UniProt O15031),0.663 (active)
6,LTBR (lysine site: K48) (UniProt P36941),4.97 (inactive)
7,PDIA3 (lysine site: K433) (UniProt P30101),2.21 (inactive)
8,HSPA5 (lysine site: K164) (UniProt P11021),0.987 (active)
9,FLNB (lysine site: K1372) (UniProt O75369),2.69 (inactive)
10,PRDX1 (lysine site: K197) (UniProt Q06830),2.6 (inactive)
11,EGFR (lysine site: K133) (UniProt P00533),1.08 (active)
12,SUB1 (lysine site: K80) (UniProt P53999),1.69 (active)
13,UniProt P60866 (lysine site: K67),2 (inactive)
14,KRT18 (lysine site: K167) (UniProt P05783),10.7 (inactive)
15,TMEM30A (lysine site: K155) (UniProt Q9NV96),2.09 (inactive)
16,EPHB4 (lysine site: K267) (UniProt P54760),3.27 (inactive)
17,LMO7 (lysine site: K794) (UniProt Q8WWI1),2.02 (inactive)
18,RPL14 (lysine site: K103) (UniProt P50914),3.31 (inactive)
19,RPS5 (lysine site: K47) (UniProt P46782),1.01 (active)
20,RALA (lysine site: K159) (UniProt P11233),0.885 (active)
